{"source": "PubChem BioAssay (Tox21)", "note": "Calls of active or inactive are those of the source. The call rests on the fitted dose curve; in most records, active means well fitted curve in the direction sought with a large enough effect in the repeat runs; inconclusive means weak or mixed curves; inactive means flat fitted curve, though single readings scatter."}
{"assay": "qHTS assay to test for compound auto fluorescence at 590 nm (red) in HepG2 cells (AID 720674)", "conditions": "HepG2 autofluorescence, red 540/590 nm, 1 h; series mostly up to 46 µM", "excerpt": "U.S. Tox21 Program National Center for Advancing Translational Sciences [NCATS] NIH Chemical Genomics Center [NCGC] U.S. Environmental Protection Agency [EPA] National Institutes of Environmental Health Sciences [NIEHS] National Toxicology Program [NTP] U.S. Food and Drug Administration [FDA] Tox21 Assay Overview: Compound auto fluorescence often interferes with screening of the compound library against various biological targets and signaling pathways. Some of these compounds may have fluorophoric properties. Such properties may interfere with the assay outputs resulting in false positives and/or negatives. To decrease such complications and ensure the compound activities are relevant in terms of biological response, the Tox21 10K compound library was screened for auto fluorescence. From the fluorophores used as reporter signals in our screening assays, the auto fluorescence equivalencies of compounds against three fluorophores have been evaluated: Triamterene, Fluorescein and Rose Bengal sodium for blue, green and red fluorescence, respectively. The fluorescence intensities were measured using Excitation/Emission wavelengths at 405/460nm, 485/535nm and 540/590nm for blue, green and red labels, respectively. This assay includes the red fluorescence data.\nTox21 Assay Protocol Summary: 2,000 HepG2 cells in 5 uL of culture medium (MEM containing 10% FBS) per well were dispensed into black wall/clear bottom 1536-well plates using a Multidrop Combi Dispenser (ThermoFisher Scientific, Waltham, MA). The assay plates were incubated overnight at 37 C to allow cell attachment to the well bottom, followed by the transfer of 23 nL compound or DMSO vehicle by a pintool work station (Kalypsys , San Diego, CA). After the assay plates were incubated for 1 hr at 37 C and 5% CO2, fluorescence intensities in the assay plates were measured by an Envision (PerkinElmer, Shelton, CT) plate reader using three labels for measuring blue, green and red fluorescence at […] 460, 535 and 590 nm respectively."}
{"compound": "Cc1ccc(Cl)cc1Cl", "outcome": "inactive"}
{"compound": "NS(=O)(=O)c1ccc(C(=O)O)cc1", "outcome": "inactive"}
{"compound": "Brc1c(NC2=NCCN2)ccc2nccnc12", "outcome": "inactive"}
{"compound": "Oc1ccc(C2CNCCc3c2cc(O)c(O)c3Cl)cc1", "note": "(stereo not given)", "outcome": "inactive"}
{"compound": "C=CCOCC(CC)(CO)COCC=C", "outcome": "inactive"}
{"compound": "CCCC(=O)O[C@]1(C(=O)CO)CC[C@H]2[C@@H]3CCC4=CC(=O)CC[C@]4(C)[C@H]3[C@@H](O)C[C@@]21C", "outcome": "inactive"}
{"compound": "CCSC(=O)N(CC(C)C)CC(C)C", "outcome": "inactive"}
{"compound": "CCO/C([O-])=N/c1c[n+](N2CCOCC2)no1", "outcome": "inactive"}
{"compound": "ClC(Cl)(Br)Br", "outcome": "inactive"}
{"compound": "COC(=O)[C@@H](N)Cc1ccc(O)c(O)c1", "outcome": "inactive"}
{"compound": "CC(C)CCCC(C)N", "note": "(stereo not given)", "outcome": "inactive"}
{"compound": "NC(=O)c1cn(Cc2c(F)cccc2F)nn1", "outcome": "inactive"}
{"compound": "c1cnc(N2CCN(Cc3ccc4c(c3)OCO4)CC2)nc1", "outcome": "inactive"}
{"compound": "COC(=O)c1c(Cl)c(Cl)c(C(=O)OC)c(Cl)c1Cl", "outcome": "inactive"}
{"compound": "CCCCCCCCS(=O)(=O)Cl", "outcome": "inactive"}
{"compound": "O=C(CCCN1CCC(O)(c2cccc(C(F)(F)F)c2)CC1)c1ccc(F)cc1", "outcome": "inactive"}
{"compound": "COc1cc(C(=O)N2CCCCCCC2)cc(OC)c1OC", "outcome": "inactive"}
{"compound": "Cc1ccc(C#N)cc1", "outcome": "inactive"}
{"compound": "CC(C)CNCC(C)C", "outcome": "inactive"}
{"compound": "NCCCNCCSP(=O)(O)O", "outcome": "inactive"}
{"compound": "CC(C)(C)NCCNC(C)(C)C", "outcome": "inactive"}
{"compound": "Cc1c(O)cccc1O", "outcome": "inactive"}
{"compound": "CC(=O)OCC(=O)[C@@]1(O)CCC2C3CCC4=CC(=O)CC[C@]4(C)C3[C@@H](O)C[C@@]21C", "note": "(stereo not given in full)", "outcome": "inactive"}
{"compound": "CCc1nccnc1CC", "outcome": "inactive"}
{"compound": "C=CCS(=O)(=O)O", "outcome": "inactive"}
{"compound": "CCN(CC)CCOCCOC(=O)C1(c2ccccc2)CCCC1", "outcome": "inactive"}
{"compound": "COC(=O)CCSCCC(=O)OC", "outcome": "inactive"}
{"compound": "NS(=O)(=O)c1cc(C(=O)O)cc(N2CCCC2)c1Oc1ccccc1", "outcome": "inactive"}
{"compound": "CN1CCCC1", "outcome": "inactive"}
{"compound": "CN1CCC(=C2c3ccccc3CC(=O)c3sccc32)CC1", "outcome": "inactive"}
{"compound": "Nc1ccccc1S(=O)(=O)O", "outcome": "inactive"}
{"compound": "CN1C(=O)N(C)C(O)C1O", "note": "(stereo not given)", "outcome": "inactive"}
{"compound": "C[C@@H]1CCN(C(=O)[C@H](CCCN=C(N)N)NS(=O)(=O)c2cccc3c2NC[C@H](C)C3)[C@@H](C(=O)O)C1", "outcome": "inactive"}
{"compound": "O=C(O)Cc1ccc(CCNS(=O)(=O)c2ccc(Cl)cc2)cc1", "outcome": "inactive"}
{"compound": "Cc1cc2c(cc1S(N)(=O)=O)S(=O)(=O)CCC2", "outcome": "inactive"}
{"compound": "O=C1CCCN1C1CCCCC1", "outcome": "inactive"}
{"compound": "CO/N=C(/C(=O)N[C@@H]1C(=O)N2C(C(=O)OCOC(=O)C(C)(C)C)=C(C)CS[C@H]12)c1csc(N)n1", "outcome": "inactive"}
{"compound": "CCOc1ccc(C(=O)OCCN(CC)CC)cc1", "outcome": "inactive"}
{"compound": "CO[Si](CCCOCC1CO1)(OC)OC", "note": "(stereo not given)", "outcome": "inactive"}
{"compound": "COC(=O)NN", "outcome": "inactive"}
